GFP derepression – qHTS Assay for Epigenetic Modulators | mouse C127i GFP locus derepression, cytometry, 30 h | Potency, µM (highest dose often 46.1 µM), for inactives: at the highest dose GFP derepression (activation) | 0.09% of 68,000 active; note: % of control where 0% means no effect
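Read-out is the number of GFP-positive cells, scored as fluorescent objects 20 to 120 um wide, reflecting derepression of a silenced CMV-GFP reporter in murine C127i cells after 30 h compound exposure at 37 C.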
HBB splice mod – qHTS Assay for Modulators of Hemoglobin Beta Chain Splicing; Potency, µM (top dose mostly 46.1 µM), inactives show at the top dose activation, most hits filed as activators; AID 925, 2007; HBB splicing reporter cell assay, activation; EGFP reporter with mutant IVS2-654 intron; response scale: normalised to 500 nM splice-correcting PNA; 0.06% of 65,000 active; note: potency is the fitted concentration of half-maximal effect; 0% is about no effect
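HeLa cells stably expressing EGFP interrupted by mutant beta-globin intron 2 (IVS2-654), 500/well in 2% FCS. Treated with compound for 2 days at 37C. Splicing correction scored as total well GFP intensity (488 nm excitation, 500-520 nm emission); 500 nM antisense PNA served as control.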
Ub-GFP proteasome – Ubiquitin-GFP Assay. 67,000 tested, under 10 active. Potency, µM (top dose mostly 45.9 µM), for the others: at the top dose activation (GFP accumulation), hits mostly activators. Ubiquitin-GFP reporter cells, proteasome inhibition, GFP fluorescence; response scale: untreated = 0%, 10 µM MG-132 = 100%; active = well fitted activation curve with a large enough effect, not every such curve was filed as active; inconclusive = small, poorly fitted or top-dose-only effect, or another doubt; inactive = no such curve, though single readings can be large or run the other way; note: potency is the fitted concentration of half-maximal effect
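U2OS cells expressing ubiquitin(G76V)-GFP, seeded overnight in 0.5% FBS medium, then treated 4 hr at 37 C across 46 uM to 2.9 nM. GFP-positive cells counted by laser cytometry (488 ex/515 em); %activity scaled between basal and 10 uM MG-132.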
15-hLO-2 inh – qHTS Assay for Inhibitors of 15-hLO-2 (15-human lipoxygenase 2); AID 881, 2007; 0.56% of 110,000 active; Polyunsaturated fatty acid lipoxygenase ALOX15B (Homo sapiens), O15296; purified 15hLO-2, xylenol orange hydroperoxide absorbance; Potency, µM (doses to about 57.1 µM), for the others: at the top dose activity change, negative = inhibition, hits mostly inhibitors; note: potency is the fitted concentration of half-maximal effect; % is set by controls: 0 for no effect and ±100 for the full control effect; nearly all actives have a fitted effect of over 60% in size
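Purified human 15hLO-2 (50 nM) preincubated 15 min with compound, then 45 uM arachidonic acid for 90 min at RT in 25 mM Hepes pH 7.5, 0.01% Triton X-100. Hydroperoxide detected by Fe-xylenol orange; 573/405 nm absorbance ratio.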
Tau fil binding – qHTS Assay for Tau Filament Binding; Microtubule-associated protein tau (Homo sapiens), P10636; recombinant tau filaments, thioflavin S fluorescence, 15 h; filaments grown with octadecylsulfate alongside compound; Potency, µM (highest dose often 57.1 µM), for the others: at the highest dose activity change, negative = inhibition; 2% of 71,000 active;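 note: potency is the fitted concentration of half-maximal effect; % is set by controls: 0 for no effect and ±100 for the full control effect; actives lower thioflavin S fluorescence by blocking filaments or displacing dye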
Target sequence (P10636 whole entry, looked up): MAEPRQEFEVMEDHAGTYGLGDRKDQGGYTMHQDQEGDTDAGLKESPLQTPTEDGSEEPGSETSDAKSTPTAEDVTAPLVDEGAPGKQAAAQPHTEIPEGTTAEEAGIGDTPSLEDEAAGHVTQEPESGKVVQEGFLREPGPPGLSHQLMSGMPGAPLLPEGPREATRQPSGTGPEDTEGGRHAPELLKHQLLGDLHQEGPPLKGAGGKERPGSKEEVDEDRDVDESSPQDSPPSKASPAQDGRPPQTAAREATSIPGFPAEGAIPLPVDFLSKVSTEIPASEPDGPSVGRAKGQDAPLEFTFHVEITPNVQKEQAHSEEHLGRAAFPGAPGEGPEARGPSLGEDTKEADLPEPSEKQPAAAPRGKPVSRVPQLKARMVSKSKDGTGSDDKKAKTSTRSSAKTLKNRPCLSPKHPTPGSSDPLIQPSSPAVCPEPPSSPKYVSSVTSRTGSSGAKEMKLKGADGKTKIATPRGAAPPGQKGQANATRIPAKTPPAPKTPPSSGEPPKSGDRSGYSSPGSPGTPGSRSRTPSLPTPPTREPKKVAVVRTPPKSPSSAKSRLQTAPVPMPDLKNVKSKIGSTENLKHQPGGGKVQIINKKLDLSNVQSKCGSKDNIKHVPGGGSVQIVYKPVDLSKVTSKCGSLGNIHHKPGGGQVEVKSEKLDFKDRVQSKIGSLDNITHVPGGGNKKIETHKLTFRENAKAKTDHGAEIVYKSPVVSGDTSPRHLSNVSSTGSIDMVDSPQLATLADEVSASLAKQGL
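Thioflavine S fluorescence (ex 450, em 510 nm) reports filaments formed from 1 uM human tau plus 30 uM ODS over 15 h at 37 C (10 mM HEPES pH 7.4, 100 mM NaCl, 5 mM DTT); compounds displacing dye or blocking filaments lower signal.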
ALOX15 inhib – qHTS Assay for Inhibitors of 15-hLO (15-human lipoxygenase); Polyunsaturated fatty acid lipoxygenase ALOX15 (Homo sapiens), P16050; purified 15hLO-1, xylenol orange hydroperoxide absorbance; Potency, µM (highest dose often 57.1 µM), inactives show at the highest dose activity change, negative = inhibition, hits mostly inhibitors; 1.4% of 74,000 active; note: potency is the fitted concentration of half-maximal effect; % is set by controls: 0 for no effect and ±100 for the full control effect; nearly all actives have a fitted effect of over 55% in size
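40 nM 15hLO-1 + cpd, 15 min RT; start w/ 50 uM AA (final), 6 min RT; stop/detect w/ 200 uM XO + 300 uM Fe(II) in 50 mM H2SO4, 30 min; A573/A405. Buffer 25 mM Hepes pH 7.5, 0.01% Triton X-100. No-enzyme wells as negative control.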
Numbers without * were called inactive; ? = inconclusive; · = no result shown; ! = not confirmed by another sample; [ ] = dose if it differs, or a comment. The list is not random: actives were taken first. Their share in the collection is about 2.3%. Unless noted, calls come from the whole dose curve; as a rule, active = well fitted curve in the direction sought with a large enough effect; inconclusive = small, poorly fitted or top-dose-only effect, or another doubt; inactive = no such curve, though single readings can be large; an effect the other way counts as inactive or inconclusive.

SMILES	GFP derepression	HBB splice mod	Ub-GFP proteasome	15-hLO-2 inh	Tau fil binding	ALOX15 inhib
COc1cccc2c1C(=O)c1c(O)c3c(c(O)c1C2=O)C[C@](O)(C(=O)CO)C[C@@H]3O[C@H]1C[C@H](N)[C@@H](O)[C@H](C)O1	0%[9.22 µM]	1%[9.22 µM]	1%[9.17 µM]	·	-1%[11.4 µM]	·
CCN(CC)CCNC(=O)CCn1c(=S)[nH]c2cc3c(cc2c1=O)OCO3	0%	2%[0.369 µM]	0%	1%	-2%	9%
COc1ccc(CCN(C)CCC[C@@](C#N)(c2cc(OC)c(OC)c(OC)c2)C(C)C)cc1OC	-2%	-2%	2%	27%	-22%	-3%
CN1CCN(c2ccc(NC(=O)COc3ccccc3Cl)cc2)CC1	0%	-3%	10%	13%	16µM*	-2%
O=C(O)CCSCc1ccccc1	0%[9.22 µM]	2%[9.22 µM]	12%[9.17 µM]	4%[11.4 µM]	-5%[11.4 µM]	0%[11.4 µM]
O=C(Nc1ccccc1)c1ccc2nc(-c3ccco3)c(-c3ccco3)nc2c1	0%	0%	5%	?	0.63µM*	6.3µM*
CC(=O)N1CCN(c2ccc(Nc3ncnc4c3oc3ccccc34)cc2)CC1	2%	3%[0.369 µM]	-1%	-11%	25µM*	-14%
N#CCCN1CCN(C(=S)c2ccc(-c3cccc(Cl)c3)o2)CC1	-8%	0%[9.22 µM]	12%	?	4µM*	-14%
CCN(CCCNC(=O)CC1Oc2ccc(C)cc2NC1=O)Cc1ccccc1 (centres undefined)	-2%	0%	-3%	·	-21%	10µM*
COc1ccc(CN2C(=O)c3cccnc3C2Nc2cc(Cl)ccc2OC)cc1 (centres undefined)	3%	0%	15%	?	-5%	16µM*
CC(=O)N1CCN(c2ccc(NCc3ccc(C)s3)cc2)CC1	·	-1%	9%	13µM*	?	10µM*
C=CCc1cccc(CNc2nc3ccccc3n2CCN2CCOCC2)c1O	6%	-1%	3%	27%	25µM*	5%
Cc1ccc(-c2nnc3sc(-c4ccncc4)nn23)cc1	0%	1%	-3%	2%	25µM*	0%
Cc1ccc2c(c1)NC(=O)C(CC(=O)NCCCN1CCCC1)O2 (centres undefined)	·	0%	-6%	7%	5%	-10%
O=[N+]([O-])c1ccc([C@@H](Nc2ccccc2)c2ccc3cccnc3c2O)cc1	-3%[9.22 µM]	0%[9.22 µM]	-11%[9.17 µM]	22%[11.4 µM]	?	-8%[11.4 µM]
Cc1c(C)c(C)c(CC2(C)CSC2)c(CC2(C)CSC2)c1C	9%[9.22 µM]	1%[9.22 µM]	6%[9.17 µM]	-7%[11.4 µM]	14%[11.4 µM]	3%[11.4 µM]
C=CC(C)(O)CC/C=C(\C)CCC=C(C)C (centres undefined)	·	·	·	5%	·	13µM*
N=C(N)C(N=Nc1ccccc1)C(=N)N (centres undefined)	3%[9.22 µM]	1%[9.22 µM]	5%[9.17 µM]	5%[11.4 µM]	?	-4%[11.4 µM]
CCOC(=O)c1c(C)c(C(=O)Nc2ccc(N(C)C)cc2)c(C)n1CC	-2%	0%	12%	-23%	16µM*	-24%
CCc1ccc(NS(=O)(=O)c2ccc3[nH]cc(C(=O)N4CCCCC4)c(=O)c3c2)cc1	0%	-5%	-6%	-12%	-20%	4µM*
Cc1cc(Nc2ccccc2N2CCOCC2)n2ncnc2n1	6%	-1%[0.369 µM]	-3%	-7%	20µM*	17%
COc1ccc(-c2cc(C(=O)N/N=C/c3ccc(O)cc3)[nH]n2)cc1	·	·	·	·	·	-10%
NC(N)=N/N=C(\c1ccc(Cl)cc1)C1CC1	7%[9.22 µM]	1%[9.22 µM]	-3%[9.17 µM]	6%[11.4 µM]	5%[11.4 µM]	3%[11.4 µM]
Cc1ccc(C)c2nc(N3CCCC3)c(C#N)cc12	2%	·	-4%	10%	18%	13µM*
COc1cc(N=C(N)N=C(N)N)c2ncccc2c1	10%[9.22 µM]	4%[9.22 µM]	-6%[9.17 µM]	7%[11.4 µM]	4%[11.4 µM]	4%[11.4 µM]
SMILES	GFP derepression	HBB splice mod	Ub-GFP proteasome	15-hLO-2 inh	Tau fil binding	ALOX15 inhib
O=C(Nc1ccc(Nc2ccccc2)cc1)N1CCOCC1	0%	3%	4%	-24%	16µM*	0%
O=C(NCCCCN1CCCC1)c1ccc(-n2c(=O)c(=O)[nH]c3ccccc32)cc1	·	·	·	·	·	-1%
CCOc1ccc(-c2nnc(SCC(=O)N3CCN(c4ccccc4)CC3)o2)cc1	3%	0%	23%	·	-9%	3%
Cc1nc(NCc2ccccc2)c2nc(-c3ccccc3)n(CCN3CCCCC3)c2n1	·	-1%	3%	36%	12%	20µM*
COc1ccc(C(C)C(=O)c2ccc(O)cc2O)cc1 (centres undefined)	·	·	·	-7%	·	-12%
O=S(=O)(O)O	·	1%	·	-16%	4%	-6%
Cc1ccc(-c2cc(-c3ccccc3)c(C#N)c(N)n2)o1	29%	·	-4%	?	3.2µM*	?
CCc1nc2sc3ccccc3c(=O)c2c(=O)n1Cc1ccco1	0%	6%[0.369 µM]	2%	·	16µM*	-15%
CC1CCC2C(=O)N3C(CCC(C)[C@@H]3c3ccc(-c4ccco4)cc3)C(=O)N2C1c1cccc(N2CCCC2=O)c1 (some centres undefined)	·	3%[9.22 µM]	·	·	·	5µM*
Nc1nc(C(=O)O)c(N=Nc2ccccc2)c(=O)[nH]1	-2%[9.22 µM]	1%[9.22 µM]	-6%[9.17 µM]	1%[11.4 µM]	5µM*	-10%[11.4 µM]
CCOC(=O)CSc1cc(=O)n(CC)c2ccccc12	·	·	·	-3%	·	·
COc1ccc(N2CCN(Cc3nc(N)nc(Nc4ccc(C)c(Cl)c4)n3)CC2)cc1	-2%	-1%[1.84 µM]	9%	61%	8%	-21%
c1ccc(-c2nn3c(-c4ccncc4)nnc3s2)nc1	0%	1%[1.84 µM]	7%	·	13µM*	?
CN(C)CCN(Cc1ccccc1)S(=O)(=O)c1cccc2cccnc12	·	0%	-4%	·	-21%	-6%
COc1ccccc1-c1nccc(NCc2cnc(C)cn2)n1	-2%[9.22 µM]	0%	3%	?	4%	16µM*
CCCCCCCC/C=C\CCCCCCCC(=O)NCCO	1%	-1%	-2%	11%	32µM*!	3%[25.6 µM]
O=C(NC(=S)Nc1ccc(N2CCOCC2)c(Cl)c1)C(c1ccccc1)c1ccccc1	·	·	·	13µM*	·	·
COc1ccc(CNc2nc(-c3ccccc3OC)nc3ccccc23)c(OC)c1	?	0%	-7%	14%	70%	-26%
C=CCOC(=O)c1cc(-c2ccc(/C=C3\C(=O)NC(=O)C(C#N)=C3C)o2)ccc1Cl	·	·	·	13µM*	·	·
O=C(NCc1ccco1)c1cccc(NC(=O)c2ccccc2)c1	3%	0%	-8%	3%	-4%	2%
O=S(=O)(c1ccccc1)N1CN2CN(C1)CN(S(=O)(=O)c1ccccc1)C2	-2%[9.22 µM]	4%[9.22 µM]	-3%[9.17 µM]	-7%[11.4 µM]	8%[11.4 µM]	15%[11.4 µM]
CCOC(=O)c1sc(NC(=O)CSc2nnc(Cc3ccccc3)o2)c(C#N)c1C	5%	-4%	-1%	?	20µM*	?
CCOC(=O)CCN1C(=O)[C@@H]2[C@H]3C(=CC[C@H]2C1=O)C(=O)[C@H]1O[C@H]1[C@H]3O	·	1%[9.22 µM]	·	·	·	-11%[11.4 µM]

Screens: PubChem BioAssay, National Center for Advancing Translational Sciences (NCATS)
